Assay results reported in PubChem BioAssay AID2462 (Broad Institute, 2010).
Among all 330,000 compounds or so, about 220 (0.067%) were called active. What follows is part of a selection rich in actives, with near analogues and random picks from the rest. A number with no mark means an inactive call.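 Rule for the calls: active = over half of replicate activation scores above 10%, or exactly half above 10 with the replicate mean above 10; inconclusive = replicate mean below 10 yet half the replicates above 10; inactive = over half of replicates below 10.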

Assay: inducers of caspase signal in A1-primed MEFs – cell-based, luminescence, HTS, A1 inhibitor project, primary screen (AID 2462)
Conditions: MEF A1-2A-BIM cells, Caspase-Glo 3/7 luminescence, 3 h; stronger effect = higher value; percent of clofoctol response, vehicle zero; concentration not given here

Q: With `Cc1cccc(OCCNC(=S)NC(=O)c2cccnc2)c1` as the compound, how does the caspase activation read?
A: 0.352%

Q: Which caspase activation does the source give for `Cc1ccc(C(=O)Nc2nnc(C3=COCCO3)o2)cc1C` here?
A: 44.6% (active)

Q: Which caspase activation does the source give for `FC(F)(F)c1ccnc(Oc2ccc(C3=NCCS3)cc2)c1` here?
A: -5.34%

Q: For `NC(=O)COC(=O)c1cc(S(=O)(=O)N2CCN(c3ccccc3)CC2)ccc1Cl`, which caspase activation is on record?
A: 0.691%

Q: With `O=C(CCc1n[nH]c(=O)[nH]c1=O)N/N=C/c1ccc(Br)o1` as the compound, how does the caspase activation read?
A: -0.493%

Q: For `O=[N+]([O-])/C=C/c1ccc2c(ccn2Cc2ccccc2)c1`, which caspase activation is on record?
A: 9.93% (active)

Q: With `N#Cc1c(-c2ccc(F)cc2)cc(C2CC2)nc1SCC(=O)c1cccs1` as the compound, how does the caspase activation read?
A: -0.105%

Q: Which caspase activation does the source give for `Cc1ccc(S(=O)(=O)N(CC(O)CN2C(=O)NC(C)(C)C2=O)c2cccc([N+](=O)[O-])c2)cc1` (stereo unspecified) here?
A: 0.0755%

Q: With `Cc1c(C(=O)N2CCN(c3ccc(F)cc3)CC2)oc2c1C(=O)CCC2` as the compound, how does the caspase activation read?
A: -0.061%

Q: Which caspase activation does the source give for `COc1cc(-c2nnc(NC(=O)C3=COCCO3)o2)cc(OC)c1OC` here?
A: 0.457%

Q: With `COC(=O)[C@H]1Cc2cnoc2C[C@]1(C)C(=O)O` as the compound, how does the caspase activation read?
A: -0.157%

Q: For `CCOC(=O)CSC1=N/C(=C/c2ccc(-n3cncn3)cc2)C(=O)N1C(C)=O`, which caspase activation is on record?
A: 8.99% (active)

Q: With `CCOc1ccc(NC(=O)c2ccc(CSc3nnnn3C)cc2)cc1` as the compound, how does the caspase activation read?
A: -1.46%

Q: For `Cc1ccc(NCc2n[nH]c(=S)n2-c2ccccc2)cc1Cl`, which caspase activation is on record?
A: -0.072%

Q: Which caspase activation does the source give for `COc1ccc(S(=O)(=O)N(C)C[C@H]2Oc3ccc(NS(=O)(=O)c4cccs4)cc3CC(=O)N([C@H](C)CO)C[C@H]2C)cc1` here?
A: -0.719%

Q: For `O=C1Nc2c(Br)cc(Br)cc2C1(O)N1CCOCC1` (stereo unspecified), which caspase activation is on record?
A: -1.16%

Q: With `COC(=O)c1ccc(COc2ccc(/C=N/NC(=O)C(=O)Nc3ccc(OC)cc3)cc2OC)o1` as the compound, how does the caspase activation read?
A: 0.365%

Q: For `Cc1c(Cl)cccc1NC(=O)CSc1ccc(-c2cccnc2)nn1`, which caspase activation is on record?
A: 0.424%

Q: With `CCOC(=O)CSc1nc(C)cc2c1C(=O)OC2` as the compound, how does the caspase activation read?
A: 0.711%

Q: With `O=C(O)c1cccnc1Sc1ncnc2sc3c(c12)CCC3` as the compound, how does the caspase activation read?
A: -0.234%

Q: With `CC(=O)C(C)n1cnc2scc(-c3ccc(C)cc3)c2c1=O` (stereo unspecified) as the compound, how does the caspase activation read?
A: 0.409%

Q: Which caspase activation does the source give for `COc1ccc(CCNc2cc(N3CCN(C(=O)c4ccccc4OC)CC3)ccc2[N+](=O)[O-])cc1OC` here?
A: -0.378%

Q: With `COc1ccc(CNC(=O)c2ccc(NS(=O)(=O)c3ccc4[nH]c(=O)[nH]c4c3)cc2)cc1OC` as the compound, how does the caspase activation read?
A: -0.468%

Q: For `CCOC(=O)CC1COCCN1C(=O)c1cc(COc2ccc(F)c(F)c2)on1` (stereo unspecified), which caspase activation is on record?
A: -0.113%

Q: With `CC1CCCN(C(C(=O)Nc2ccc(C(C)C)cc2)c2ccc3c(c2)OCO3)C1` (stereo unspecified) as the compound, how does the caspase activation read?
A: -0.471%

Q: With `C=CCC1(C#N)C(=S)NC(C)=C(C(=O)OCC)C1c1ccccc1` (stereo unspecified) as the compound, how does the caspase activation read?
A: 0.0109%

Q: For `C#CCOCCOCCOCCNc1nc(N2CCN(C(=O)[C@H](CCCN=C(N)N)n3cc(C(N)[C@@H](C)CC)nn3)CC2)nc(N2CCN(C(=O)[C@H](CO)n3cc([C@@H](N)C(C)C)nn3)CC2)n1` (stereo partly specified), which caspase activation is on record?
A: 0.85%

Q: Which caspase activation does the source give for `COc1ccc(CCNC(=O)CN(C)S(=O)(=O)c2ccc3nc(C)sc3c2)cc1OC` here?
A: -2.31%

Q: For `COc1ccc(C2CC(=O)C=C(NCC3CCCO3)C2)cc1` (stereo unspecified), which caspase activation is on record?
A: 1.09%

Q: With `COc1ccc(CNC(=O)c2cc(C(=O)C3CC3)c[nH]2)cc1` as the compound, how does the caspase activation read?
A: -0.0151%

Q: For `CNC(=O)COc1ccc(S(=O)(=O)Nc2ccccc2)cc1`, which caspase activation is on record?
A: -0.951%

Q: Which caspase activation does the source give for `CC(C)n1cnc2c(NCc3ccccc3)cc(N[C@@H](CO)Cc3ccccc3)cc21` here?
A: -2.12%

Q: With `Cc1ccc(NC(=O)c2ccc(Oc3ncccn3)cc2)cc1` as the compound, how does the caspase activation read?
A: -1.4%

Q: Which caspase activation does the source give for `O=C(N/N=C/c1cccc(OCc2ccccc2)c1)c1ccc(Br)o1` here?
A: 0.285%

Q: For `Cc1[nH]n(-c2ccccc2)c(=O)c1CCOC(=O)c1ccc(C(F)(F)F)cc1`, which caspase activation is on record?
A: 0.514%

Q: With `CC1(C)COC(c2cccn2Cc2ccccc2Cl)=N1` as the compound, how does the caspase activation read?
A: -0.0448%

Q: With `O=c1cc(CN2CCN(c3cccc(Cl)c3)CC2)c2cc3c(cc2o1)CCCC3` as the compound, how does the caspase activation read?
A: 0.443%

Q: With `CCC1C(=O)NCCN1C(=O)c1ccc2nc(Cc3ccc(OC)cc3)oc2c1` (stereo unspecified) as the compound, how does the caspase activation read?
A: -0.419%

Q: Which caspase activation does the source give for `COc1ccc(NC(=O)/C(Cl)=C(/Cl)S(=O)Cc2ccc(C)cc2)cn1` (stereo unspecified) here?
A: 7.8% (active)

Q: With `CN(C)C(=O)Cn1c(=O)n(S(=O)(=O)c2ccccc2)c2ccccc21` as the compound, how does the caspase activation read?
A: -0.645%

Q: Which caspase activation does the source give for `COC(=O)c1ccc(/C=C/c2c(-c3ccc(OC)cc3)sc3ccccc23)cc1` here?
A: 0.0613%

Q: With `COCCNc1ccc(-c2n[nH]c(=O)c3ccccc23)cc1[N+](=O)[O-]` as the compound, how does the caspase activation read?
A: -1.33%

Q: Which caspase activation does the source give for `Cc1cc(NC(=O)CSc2nc3cc(Cl)ccc3c(=O)n2Cc2ccco2)no1` here?
A: 29.5% (active)

Q: With `CSc1ccc(/C=C2\NC(=O)NC2=O)cc1` as the compound, how does the caspase activation read?
A: -0.861%

Q: With `COc1ccc(C(=O)NCCSc2ccccc2C)cc1` as the compound, how does the caspase activation read?
A: -1.26%

Q: Which caspase activation does the source give for `O=C(CN(Cc1ccccc1)C(=O)CCC(=O)Nc1ccccn1)NCCc1ccccc1` here?
A: -0.282%

Q: Which caspase activation does the source give for `CCC(C)(C)c1ccc(OCC(=O)N(C)C)c(C(C)(C)CC)c1` here?
A: -0.559%

Q: For `Cc1cc(C(C)(C)C)cc(S(=O)(=O)Nc2ccc(C(=O)O)cc2)c1C`, which caspase activation is on record?
A: -0.667%

Q: For `CC(C)(C)OC(=O)N[C@H](C(=O)OC(C)(C)C)c1ccc(Br)cc1`, which caspase activation is on record?
A: -0.98%

Q: For `O=C(NC1CCCCC1)C1CCC(CNS(=O)(=O)c2ccccc2)CC1` (stereo unspecified), which caspase activation is on record?
A: 0.134%

Q: With `Cc1ccc(-c2nnc(CN3CCN(C)CC3)o2)cc1` as the compound, how does the caspase activation read?
A: 0.0366%

Q: With `O=C(O)c1ccn(COc2ccc(Br)cc2)n1` as the compound, how does the caspase activation read?
A: -1.22%

Q: With `COC(=O)Nc1ncc(CN2CCCCC2)s1` as the compound, how does the caspase activation read?
A: 0.0297%

Q: Which caspase activation does the source give for `COc1cc2c(cc1OC)C(C(=O)Nc1cc(C)c(OC)c(C)c1)CC(=O)N2` (stereo unspecified) here?
A: 0.803%

Q: Which caspase activation does the source give for `O=C(NCc1ccccc1)C1=C[C@@H](C2CCCCC2)C[C@@H](OCc2ccc(CO)cc2)O1` here?
A: 1.39%

Q: For `C=CCOc1c(CNn2cn[nH]c2=S)cccc1OC`, which caspase activation is on record?
A: 0.398%
